Several values for one entry are separate records, joined by “and”; a condition that tells them apart may be missing. Equal entries are not always repeated. Records with an inconclusive call do not appear. Entries that show only a call come without a potency. Some structures have more than one record in an assay (separate samples or runs), and their calls can disagree. Activity calls are given as the source filed them. Calls follow the shape of the dose curve; as a rule, active = well fitted inhibition curve with a large enough effect in the repeat runs; inconclusive = weak or mixed curves; inactive = no such curve, though single readings can be large or run the other way.
Assay: qHTS assay to identify small molecule antagonists of the estrogen related receptor (ERR) signaling pathway from Tox21 library (AID 1224848); also: nearly all actives have a fitted effect of over 50% in size
Conditions: ERR reporter cell line, luciferase antagonist mode, 18 h; series mostly up to 92.4 µM; activity, negative = inhibition: at the top concentration
Excerpt: U.S. Tox21 Program National Center for Advancing Translational Sciences [NCATS] NIH Chemical Genomics Center [NCGC] U.S. Environmental Protection Agency [EPA] National Institutes of Environmental Health Sciences [NIEHS] National Toxicology Program [NTP] U.S. Food and Drug Administration [FDA] Tox21 Assay Overview: Estrogen related receptors (ERRs), the first orphan nuclear receptors discovered, play an important role in the control of cellular energy metabolism. ERRs are required for high-energy production in response to the environmental challenges. ERR-alpha was also identified as an adverse marker for breast cancer progression; ERR-alpha-positive tumors have a poor prognosis. To screen and to identify environmental compounds that perturb the ERR signaling pathways could provide valuable information for potential therapeutic or preventive measures in the treatment of metabolic disease. For identifying ERR antagonists, ERR cell line (provided by NTP) has been used to screen Tox21 10K library.
Tox21 Assay Protocol Summary: The ERR cells were dispensed at 2,000 cells/5 ul/well in 1536-well white plates using a Multidrop dispenser. After the assay plates were incubated at a 37 C/5% CO2 incubator for 6 hours, 23 nL of compounds dissolved in DMSO, positive and negative controls or DMSO only was transferred to the assay plate by a pin tool. The plates were incubated at 37 C for 18 hours. 4 ul/well of One-Glo reagent was added into the assay plates using a Flying Reagent Dispenser. After 30-minute incubation at room temperature, the luminescence intensity in the plates was measured using a ViewLux plate reader.
Potency is read from the fitted curve at half-maximal effect.

Question: For `ON=C1CCCCC1`, which Potency is on record?
Answer: The Potency was “inactive”.

Question: Which Potency does the source give for `Cc1cccnc1` here?
Answer: Its Potency is “inactive”.

Question: Which Potency does the source give for `O=C(Oc1ccccc1)c1ccccc1` here?
Answer: Its Potency is “inactive”.

Question: Which Potency does the source give for `O=c1[nH]nnc2ccccc12` here?
Answer: Its Potency is “inactive”.

Question: Which Potency does the source give for `Nc1ccccc1[N+](=O)[O-]` here?
Answer: The Potency was “inactive”.

Question: With `CN(C)CCCN` as the compound, how does the Potency read?
Answer: The Potency was “inactive”.

Question: Which Potency does the source give for `CC[C@H](C)C(=O)O[C@H]1C[C@@H](C)C=C2C=C[C@H](C)[C@H](CC[C@@H]3C[C@@H](O)CC(=O)O3)[C@H]21` here?
Answer: Its Potency is “inactive”.

Question: For `O=C(O)CCCC[C@@H]1SC[C@@H]2NC(=O)N[C@@H]21`, which Potency is on record?
Answer: Its Potency is “inactive”.

Question: With `CCC(O)OCCCOC` (configuration not stated) as the compound, how does the Potency read?
Answer: The Potency was “inactive”.

Question: Which “activity, negative = inhibition” value does the source give for `CCCCC(CC)COC(=O)CS` (configuration not stated) here?
Answer: Its value is -0.584% (inactive).

Question: Which Potency does the source give for `OCC(CO)(CBr)CBr` here?
Answer: The Potency was “inactive”.

Question: Which Potency does the source give for `O=C(O)c1ccccc1C(c1ccc(O)cc1)c1ccc(O)cc1` here?
Answer: The Potency was “inactive”.

Question: Which Potency does the source give for `CC(C)CC(=O)CC(C)C` here?
Answer: The Potency was “inactive”.

Question: With `CCCCCCCCCCCCc1ccccc1` as the compound, how does the Potency read?
Answer: The Potency was “inactive”.

Question: With `CCc1cccc(C)c1N` as the compound, how does the Potency read?
Answer: Its Potency is “inactive”.

Question: Which Potency does the source give for `CCCCC(CC)COC(=O)C(C#N)=C(c1ccccc1)c1ccccc1` (configuration not stated) here?
Answer: Its Potency is 23.7 µM (active).

Question: With `C[C@H]1C[C@@H]2[C@H]([C@@H](O)C[C@@]3(C)[C@H]2CC[C@]3(O)C(=O)CO)[C@@]2(C)C=CC(=O)C=C12` as the compound, how does the Potency read?
Answer: The Potency was “inactive”.

Question: For `OC[C@H]1O[C@@](CO)(O[C@H]2O[C@H](CO)[C@@H](O)[C@H](O)[C@H]2O)[C@@H](O)[C@@H]1O`, which Potency is on record?
Answer: The Potency was “inactive”.

Question: With `OCCOCCOCCO` as the compound, how does the Potency read?
Answer: Its Potency is “inactive”.

Question: With `CC(=O)CC(=O)Nc1ccccc1C` as the compound, how does the Potency read?
Answer: The Potency was “inactive”.

Question: Which Potency does the source give for `CCC(O)OC(O)CC` (configuration not stated) here?
Answer: The Potency was “inactive”.

Question: For `N[C@@H](Cc1cc(I)c(Oc2cc(I)c(O)c(I)c2)c(I)c1)C(=O)O`, which Potency is on record?
Answer: The Potency was “inactive”.

Question: For `Cc1cccc(O)c1`, which Potency is on record?
Answer: The Potency was “inactive”.

Question: With `Fc1ccc(Br)cc1` as the compound, how does the Potency read?
Answer: The Potency was “inactive”.

Question: For `CC1=C(C)S(=O)(=O)CCS1(=O)=O`, which Potency is on record?
Answer: The Potency was “inactive”.

Question: With `CN(C)CCOCCN(C)C` as the compound, how does the Potency read?
Answer: The Potency was “inactive”.

Question: With `CSCCC=O` as the compound, how does the Potency read?
Answer: The Potency was “inactive”.

Question: For `O=C(CC(C(=O)OC1CCCCC1)S(=O)(=O)O)OC1CCCCC1` (configuration not stated), which Potency is on record?
Answer: The Potency was “inactive”.

Question: For `c1ccc2c(c1)ccc1ccccc12`, which Potency is on record?
Answer: Its Potency is 47.2 µM (active) and 24.3 µM (active).

Question: Which Potency does the source give for `COc1ccc(Nc2ccccc2)c(C)c1` here?
Answer: Its Potency is “inactive”.

Question: With `COS(C)(=O)=O` as the compound, how does the Potency read?
Answer: Its Potency is “inactive”.

Question: For `CC(C)(N)CO`, which Potency is on record?
Answer: The Potency was “inactive”.

Question: For `C=C(C)C(=O)O[C@H]1C[C@@H]2CC[C@@]1(C)C2(C)C`, which Potency is on record?
Answer: The Potency was 4.83 µM (active) and inactive.

Question: Which Potency does the source give for `CCCCCCCCCCCCCCCO` here?
Answer: Its Potency is “inactive”.

Question: For `O=P(OC(CCl)CCl)(OC(CCl)CCl)OC(CCl)CCl`, which Potency is on record?
Answer: The Potency was 48.3 µM (active) and 54.5 µM (active).

Question: With `COCCCOc1ccnc(CS(=O)c2nc3ccccc3[nH]2)c1C` (configuration not stated) as the compound, how does the “activity, negative = inhibition” value read?
Answer: The value was 12.1% [at 42.5 µM] (inactive).

Question: Which Potency does the source give for `Nc1cc([N+](=O)[O-])ccc1O` here?
Answer: Its Potency is “inactive”.

From PubChem BioAssay (Tox21)
